This note sets out measurements from ChEMBL document CHEMBL1961873, “Compounds: GSK PKIS; Assays: Nanosyn kinase panel” (2012).

Molecules are shown by their SMILES.

Assay [1] deals with Serine/threonine-protein kinase MARK2 (Homo sapiens) (UniProt Q7KZI7). The conditions noted are these: at 1 µM.
In assay [2] the target is PAS domain-containing serine/threonine-protein kinase (Homo sapiens) (UniProt Q96RG2). To be noted: at 0.1 µM.
For assay [3] the target is unchanged. The conditions noted are these: at 1 µM.
The target of assay [4] is Phosphorylase b kinase gamma catalytic chain, skeletal muscle/heart isoform (Homo sapiens) (UniProt Q16816). The conditions noted are these: at 0.1 µM.
Sequence of Phosphorylase b kinase gamma catalytic chain, skeletal muscle/heart isoform (Homo sapiens) (Q16816 whole entry, looked up, canonical isoform): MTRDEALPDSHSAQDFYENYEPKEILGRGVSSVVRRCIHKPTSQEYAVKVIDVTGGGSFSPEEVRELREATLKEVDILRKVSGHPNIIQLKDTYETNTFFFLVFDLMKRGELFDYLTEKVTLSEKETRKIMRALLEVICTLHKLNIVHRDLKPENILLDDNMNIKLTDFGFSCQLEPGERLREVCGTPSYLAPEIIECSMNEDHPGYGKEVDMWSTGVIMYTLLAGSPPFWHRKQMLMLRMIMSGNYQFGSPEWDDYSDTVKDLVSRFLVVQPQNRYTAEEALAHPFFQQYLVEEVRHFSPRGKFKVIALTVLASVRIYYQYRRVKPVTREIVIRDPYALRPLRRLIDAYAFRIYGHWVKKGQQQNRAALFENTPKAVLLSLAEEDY
The target is the same in assay [5]. To be noted: at 1 µM.
For assay [6], the target named is T1, Phosphorylase b kinase gamma catalytic chain, liver/testis isoform (Homo sapiens) (UniProt P15735).
T1 sequence (whole entry): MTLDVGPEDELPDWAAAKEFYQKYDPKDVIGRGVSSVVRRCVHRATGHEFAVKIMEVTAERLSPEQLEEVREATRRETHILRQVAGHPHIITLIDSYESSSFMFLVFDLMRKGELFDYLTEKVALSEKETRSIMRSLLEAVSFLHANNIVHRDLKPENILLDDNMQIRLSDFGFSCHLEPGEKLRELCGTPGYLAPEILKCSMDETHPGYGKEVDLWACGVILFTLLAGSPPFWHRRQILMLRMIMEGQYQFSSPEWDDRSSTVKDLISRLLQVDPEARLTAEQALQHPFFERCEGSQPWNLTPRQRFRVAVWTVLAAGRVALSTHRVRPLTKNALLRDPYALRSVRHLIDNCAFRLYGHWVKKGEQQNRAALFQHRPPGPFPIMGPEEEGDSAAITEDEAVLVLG
The conditions noted are these: at 0.1 µM.

The target in assay [7] is T1, Phosphorylase b kinase gamma catalytic chain, liver/testis isoform (Homo sapiens). To be noted: at 1 µM.
Assay [8] addresses Serine/threonine-protein kinase pim-1 (Homo sapiens) (UniProt P11309). The conditions noted are these: at 0.1 µM.
Assay [9] shares this target. To be noted: at 1 µM.
Assay [10] addresses Serine/threonine-protein kinase pim-2 (Homo sapiens) (UniProt Q9P1W9). The conditions noted are these: at 0.1 µM.
Assay [11] shares this target. To be noted: at 1 µM.
The target of assay [12] is Serine/threonine-protein kinase pim-3 (Homo sapiens) (UniProt Q86V86). The conditions noted are these: at 0.1 µM.
Assay [13] shares this target. The conditions noted are these: at 1 µM.
Assay [14] deals with T2, MAP kinase-activated protein kinase 5 (Homo sapiens) (UniProt Q8IW41).
T2 sequence (whole entry): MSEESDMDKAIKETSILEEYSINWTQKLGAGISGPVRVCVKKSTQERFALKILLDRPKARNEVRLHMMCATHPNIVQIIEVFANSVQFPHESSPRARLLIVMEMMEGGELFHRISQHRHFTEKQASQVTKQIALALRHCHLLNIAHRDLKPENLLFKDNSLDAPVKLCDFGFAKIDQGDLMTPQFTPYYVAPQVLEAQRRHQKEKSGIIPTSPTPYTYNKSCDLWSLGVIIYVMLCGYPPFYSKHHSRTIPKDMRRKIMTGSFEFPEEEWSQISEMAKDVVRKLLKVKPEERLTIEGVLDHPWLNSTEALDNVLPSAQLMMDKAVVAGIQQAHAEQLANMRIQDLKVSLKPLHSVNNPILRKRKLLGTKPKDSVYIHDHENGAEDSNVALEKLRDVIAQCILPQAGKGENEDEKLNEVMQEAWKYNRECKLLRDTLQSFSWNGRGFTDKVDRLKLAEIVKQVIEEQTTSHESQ
The conditions noted are these: at 0.1 µM.

The target in assay [15] is T2, MAP kinase-activated protein kinase 5 (Homo sapiens). The conditions noted are these: at 1 µM.
In assay [16] the target is Serine/threonine-protein kinase SIK1 (Homo sapiens) (UniProt P57059). The conditions noted are these: at 0.1 µM.
Assay [17] has the same target. To be noted: at 1 µM.
Assay [18] addresses Serine/threonine-protein kinase SIK2 (Homo sapiens) (UniProt Q9H0K1). The conditions noted are these: at 0.1 µM.
Assay [19] shares this target. The conditions noted are these: at 1 µM.
For assay [20], the target named is T3, Serine/threonine-protein kinase TBK1 (Homo sapiens) (UniProt Q9UHD2).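 Also: values are the mean TBK1 inhibition, taken from the GSK PKIS screening data.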
T3 sequence (whole entry): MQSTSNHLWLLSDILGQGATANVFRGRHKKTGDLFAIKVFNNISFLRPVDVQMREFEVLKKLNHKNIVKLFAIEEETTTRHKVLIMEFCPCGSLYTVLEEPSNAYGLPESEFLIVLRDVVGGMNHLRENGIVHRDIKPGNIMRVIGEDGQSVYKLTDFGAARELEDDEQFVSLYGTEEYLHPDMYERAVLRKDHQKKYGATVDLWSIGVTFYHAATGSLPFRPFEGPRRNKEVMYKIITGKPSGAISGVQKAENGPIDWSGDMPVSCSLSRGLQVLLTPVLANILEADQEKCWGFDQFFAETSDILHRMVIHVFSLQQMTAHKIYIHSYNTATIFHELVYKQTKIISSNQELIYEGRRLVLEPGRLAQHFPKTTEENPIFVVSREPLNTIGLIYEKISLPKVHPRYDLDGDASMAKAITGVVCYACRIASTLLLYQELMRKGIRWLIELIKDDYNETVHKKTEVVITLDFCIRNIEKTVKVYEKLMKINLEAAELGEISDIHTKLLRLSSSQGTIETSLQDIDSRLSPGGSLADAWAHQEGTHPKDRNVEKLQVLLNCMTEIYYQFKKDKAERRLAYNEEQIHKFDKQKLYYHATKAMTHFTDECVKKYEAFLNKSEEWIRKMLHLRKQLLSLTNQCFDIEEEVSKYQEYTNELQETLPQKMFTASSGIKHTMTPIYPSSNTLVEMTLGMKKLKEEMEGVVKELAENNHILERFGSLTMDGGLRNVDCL
The conditions noted are these: at 0.1 µM.

Sequence of Serine/threonine-protein kinase MARK2 (Homo sapiens) (Q7KZI7 whole entry, the tested form may be a part): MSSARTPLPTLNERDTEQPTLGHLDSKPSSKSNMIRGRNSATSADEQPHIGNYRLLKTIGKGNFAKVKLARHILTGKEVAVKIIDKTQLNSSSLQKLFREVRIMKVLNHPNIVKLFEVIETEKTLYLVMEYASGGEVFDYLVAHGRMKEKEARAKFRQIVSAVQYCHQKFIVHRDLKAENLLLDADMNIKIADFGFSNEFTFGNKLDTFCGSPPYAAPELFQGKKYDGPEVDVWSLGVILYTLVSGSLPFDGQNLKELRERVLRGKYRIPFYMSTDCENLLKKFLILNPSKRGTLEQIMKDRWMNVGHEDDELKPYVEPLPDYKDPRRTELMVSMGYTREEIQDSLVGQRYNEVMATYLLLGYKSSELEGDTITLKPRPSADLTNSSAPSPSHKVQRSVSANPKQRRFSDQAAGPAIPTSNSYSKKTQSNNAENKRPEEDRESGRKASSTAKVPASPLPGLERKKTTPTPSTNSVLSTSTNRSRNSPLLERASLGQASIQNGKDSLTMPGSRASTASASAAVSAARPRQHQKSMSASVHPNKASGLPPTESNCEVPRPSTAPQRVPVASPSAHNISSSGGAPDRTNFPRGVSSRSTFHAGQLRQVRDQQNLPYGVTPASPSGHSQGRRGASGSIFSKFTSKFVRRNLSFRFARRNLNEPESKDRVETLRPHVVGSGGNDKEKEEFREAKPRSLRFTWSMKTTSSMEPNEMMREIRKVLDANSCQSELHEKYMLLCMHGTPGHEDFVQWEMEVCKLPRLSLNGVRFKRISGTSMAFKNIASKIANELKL
Sequence of Serine/threonine-protein kinase pim-2 (Homo sapiens) (Q9P1W9 whole entry, looked up): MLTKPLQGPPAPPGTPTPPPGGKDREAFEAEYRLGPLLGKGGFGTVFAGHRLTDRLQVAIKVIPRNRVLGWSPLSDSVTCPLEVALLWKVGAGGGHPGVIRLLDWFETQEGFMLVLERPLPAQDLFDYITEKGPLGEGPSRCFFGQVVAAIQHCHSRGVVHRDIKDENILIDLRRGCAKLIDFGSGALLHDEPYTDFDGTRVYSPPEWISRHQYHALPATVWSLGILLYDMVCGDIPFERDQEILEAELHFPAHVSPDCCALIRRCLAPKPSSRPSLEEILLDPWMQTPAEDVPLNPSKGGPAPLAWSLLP
Sequence of Serine/threonine-protein kinase pim-1 (Homo sapiens) (P11309 whole entry, looked up): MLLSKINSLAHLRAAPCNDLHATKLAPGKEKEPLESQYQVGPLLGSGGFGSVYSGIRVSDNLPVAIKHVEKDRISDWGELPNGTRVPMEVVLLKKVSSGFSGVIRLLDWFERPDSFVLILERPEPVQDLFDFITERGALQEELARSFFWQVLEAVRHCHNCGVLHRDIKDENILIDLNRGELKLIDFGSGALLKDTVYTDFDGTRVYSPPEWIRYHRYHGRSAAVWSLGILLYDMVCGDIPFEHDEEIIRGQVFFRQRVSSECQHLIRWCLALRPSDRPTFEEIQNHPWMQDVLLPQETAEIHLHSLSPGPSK
Sequence of Serine/threonine-protein kinase SIK2 (Homo sapiens) (Q9H0K1 whole entry, looked up): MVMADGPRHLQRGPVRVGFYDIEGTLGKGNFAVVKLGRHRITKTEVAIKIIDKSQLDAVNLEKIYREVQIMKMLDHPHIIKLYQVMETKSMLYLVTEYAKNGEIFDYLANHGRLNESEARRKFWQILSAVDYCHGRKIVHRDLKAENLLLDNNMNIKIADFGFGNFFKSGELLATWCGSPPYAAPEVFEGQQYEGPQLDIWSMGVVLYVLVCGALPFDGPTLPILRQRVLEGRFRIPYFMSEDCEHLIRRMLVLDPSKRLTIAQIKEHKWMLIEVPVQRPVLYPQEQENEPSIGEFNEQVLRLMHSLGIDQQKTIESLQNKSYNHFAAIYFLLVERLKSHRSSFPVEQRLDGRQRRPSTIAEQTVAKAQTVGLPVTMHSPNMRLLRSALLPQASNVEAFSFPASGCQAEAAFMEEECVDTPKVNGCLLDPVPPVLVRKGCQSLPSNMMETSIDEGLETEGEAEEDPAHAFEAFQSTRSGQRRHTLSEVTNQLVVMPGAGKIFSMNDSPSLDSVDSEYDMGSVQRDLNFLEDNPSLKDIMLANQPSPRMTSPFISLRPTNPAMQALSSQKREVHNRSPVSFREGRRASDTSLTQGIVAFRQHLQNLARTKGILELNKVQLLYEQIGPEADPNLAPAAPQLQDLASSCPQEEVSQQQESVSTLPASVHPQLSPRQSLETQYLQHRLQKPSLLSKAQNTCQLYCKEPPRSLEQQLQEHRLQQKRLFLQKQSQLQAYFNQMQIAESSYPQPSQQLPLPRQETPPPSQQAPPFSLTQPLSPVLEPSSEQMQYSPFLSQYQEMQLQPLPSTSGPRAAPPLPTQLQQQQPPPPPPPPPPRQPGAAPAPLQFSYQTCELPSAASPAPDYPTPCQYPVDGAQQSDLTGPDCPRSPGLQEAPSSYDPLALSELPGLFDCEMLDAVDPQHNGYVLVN
Sequence of PAS domain-containing serine/threonine-protein kinase (Homo sapiens) (Q96RG2 whole entry, the tested form may be a part): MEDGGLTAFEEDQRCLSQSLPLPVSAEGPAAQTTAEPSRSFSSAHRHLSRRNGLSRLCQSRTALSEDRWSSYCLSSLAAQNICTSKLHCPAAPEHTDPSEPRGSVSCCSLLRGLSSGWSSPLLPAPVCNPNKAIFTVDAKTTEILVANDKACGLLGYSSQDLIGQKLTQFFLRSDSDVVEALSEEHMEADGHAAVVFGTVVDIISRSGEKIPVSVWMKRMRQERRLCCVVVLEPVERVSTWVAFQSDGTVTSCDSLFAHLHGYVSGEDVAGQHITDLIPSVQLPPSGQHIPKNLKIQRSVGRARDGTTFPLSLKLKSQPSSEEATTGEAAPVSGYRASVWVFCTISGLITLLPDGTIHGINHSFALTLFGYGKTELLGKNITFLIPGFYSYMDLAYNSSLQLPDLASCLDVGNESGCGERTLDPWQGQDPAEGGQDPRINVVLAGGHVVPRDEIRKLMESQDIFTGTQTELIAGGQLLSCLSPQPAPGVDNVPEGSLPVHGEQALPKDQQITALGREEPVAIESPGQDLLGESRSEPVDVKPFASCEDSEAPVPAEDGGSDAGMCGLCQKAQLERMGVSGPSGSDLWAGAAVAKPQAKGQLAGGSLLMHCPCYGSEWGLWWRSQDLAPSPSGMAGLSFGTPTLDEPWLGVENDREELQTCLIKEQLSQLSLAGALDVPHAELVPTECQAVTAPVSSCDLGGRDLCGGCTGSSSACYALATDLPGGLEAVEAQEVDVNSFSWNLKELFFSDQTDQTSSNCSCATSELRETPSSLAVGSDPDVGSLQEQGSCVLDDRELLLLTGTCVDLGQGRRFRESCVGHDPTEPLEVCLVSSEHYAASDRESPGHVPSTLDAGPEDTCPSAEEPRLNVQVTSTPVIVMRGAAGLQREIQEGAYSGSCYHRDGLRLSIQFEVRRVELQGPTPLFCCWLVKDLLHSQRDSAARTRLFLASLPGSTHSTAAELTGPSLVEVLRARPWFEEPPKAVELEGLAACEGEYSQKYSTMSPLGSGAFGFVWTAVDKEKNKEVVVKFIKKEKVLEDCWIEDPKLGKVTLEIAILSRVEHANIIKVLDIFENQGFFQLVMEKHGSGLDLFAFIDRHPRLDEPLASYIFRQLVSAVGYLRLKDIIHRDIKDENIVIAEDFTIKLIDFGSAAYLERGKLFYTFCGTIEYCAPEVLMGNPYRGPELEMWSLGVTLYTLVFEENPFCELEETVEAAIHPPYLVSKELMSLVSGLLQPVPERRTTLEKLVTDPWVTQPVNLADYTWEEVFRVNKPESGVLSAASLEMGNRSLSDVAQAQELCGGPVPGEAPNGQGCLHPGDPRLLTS

A word on the inhibition: it is the change of the read-out against control, counted positive when it falls. With `O=C1NC(=O)C(c2cccc(Cl)c2)=C1Nc1ccc(O)c(Cl)c1`, the inhibition was 16.3% in [1]; 1.02% in [2]; 0.49% in [3]; 2.04% in [4]; 6.07% in assay [5]; 1.35% in assay [6]. In addition, the inhibition in assay [7] is -1.03%; in assay [8], 1.35%; in assay [9], 3.87%; in assay [10], 0.87%; in [11] it was 1.76%; in [12] it was -0.02%. In addition, the inhibition in assay [13] was 0.87%; in assay [14], -0.23%; in assay [15], -0.79%; in assay [16], -4.1%; in [17] it was 9.22%; in assay [18], -3.06%. The inhibition in assay [19] is 19.8%; in assay [20] it was 3.62%.
On to `[O-][S+]1CCN(Cc2ccc(-c3ccc4ncnc(Nc5ccc(OCc6ccccc6)c(F)c5)c4c3)o2)CC1`, for which the inhibition in assay [1] is 0.88%; in assay [2], -0.22%; in assay [3], -1.35%; in assay [4], 1.18%; in assay [5] it was -5.45%; in assay [6], 2.22%. Also, the inhibition in assay [7] was 0.5%; in assay [8], 0.8%; in assay [9], 0.1%; in assay [10], -0.49%; in [11], 0.23%; in assay [12] it was -1.55%. Moreover, the inhibition in assay [13] was -1.98%; in [14] it was 0.41%; in assay [15], -0.19%; in assay [16], 3.06%; in assay [17] it was 3.96%; in [18], 3.09%. Further, the inhibition amounted to 5.38% in [19] and 1.1% in assay [20].
As for `Nc1ncnc2occ(-c3ccc(NC(=O)Nc4cccc(C(F)(F)F)c4)cc3)c12`, the inhibition in assay [1] was 3.83%; in [2], -0.58%; in assay [3], 0.31%; in assay [4], 6.3%; in [5] it was 10.2%; in assay [6], 6.43%. The inhibition in [7] was found to be 4.64%; in assay [8], 1.56%; in assay [9], 2.28%; in [10] it was 0.42%; in assay [11], 0.72%; in assay [12], 0.78%. In addition, the inhibition in assay [13] was 0.9%; in assay [14], 1.67%; in assay [15], 1.36%; in assay [16] it was -0.49%; in assay [17], 9.69%; in [18] it was 4.8%. The inhibition in [19] was determined as 3.6%; in [20], 3.95%.
Turning to `Cn1cc(C=C2C(=O)Nc3cccnc32)c2ccccc21`, the inhibition was 5.73% in [1]; -0.07% in assay [2]; -2.27% in [3]; 4.46% in assay [4]; 20.8% in assay [5]; 2.23% in assay [6]. In addition, the inhibition was found to be 2.8% in assay [7]; 1.3% in assay [8]; 10.4% in assay [9]; 0.38% in assay [10]; 3.47% in assay [11]; 0.47% in [12]. In addition, the inhibition was 11.5% in [13]; 0.25% in assay [14]; 1.48% in [15]; -0.28% in [16]; 9.48% in assay [17]; 2.86% in assay [18]. In addition, the inhibition was 4.37% in [19] and 2.42% in assay [20].
Turning to `COC(=O)Nc1nc2cc(Oc3cccc(NC(=O)Nc4cc(C(F)(F)F)ccc4F)c3)ccc2[nH]1`, the inhibition in assay [1] was 0.86%; in assay [2], 0.12%; in assay [3] it was 0.57%; in assay [4] it was 2.73%; in assay [5], 2.22%; in assay [6], -0.89%. Also, the inhibition in [7] is -1.83%; in assay [8], -0.25%; in assay [9], 0.39%; in assay [10] it was -0.3%; in assay [11] it was 0.76%; in assay [12] it was 0.14%. Also, the inhibition in assay [13] was 0.51%; in assay [14] it was -0.26%; in [15] it was -2.14%; in assay [16], 0.37%; in assay [17] it was 2.51%; in [18], -0.54%. The inhibition in assay [19] was found to be 3.76%.
Turning to `COC(=O)Nc1nc2cc(Oc3ccc(NC(=O)Nc4cccc(C(=O)O)c4)cc3)ccc2[nH]1`, the inhibition is 0.87% in [1]; 0.9% in assay [2]; 1.66% in assay [3]; -0.77% in assay [4]; 11.2% in assay [5]; 1.36% in assay [6]. Also, the inhibition in [7] was 4.11%; in [8], -0.3%; in assay [9] it was 0.62%; in assay [10] it was -4.42%; in [11], -2.76%; in assay [12] it was 1.29%. The inhibition in assay [13] is 3.84%; in assay [14] it was 0.42%; in assay [15] it was 1%; in assay [16], 3.75%; in assay [17] it was 1.25%; in assay [18], -0.04%. The inhibition in assay [19] was 2.04%; in [20], 0.81%.
As for `Cc1nn(C)c2cc(N(C)c3ccnc(Nc4cccc(S(N)(=O)=O)c4)n3)ccc12`, the inhibition is 1.25% in [1]; -0.56% in assay [2]; -0.33% in assay [3]; 3.53% in assay [4]; 8.04% in assay [5]; 2.44% in assay [6]. In addition, the inhibition in assay [7] worked out at 2.5%; in [8], 1.18%; in assay [9], 0.82%; in assay [10], 0.22%; in assay [11], 0.81%; in assay [12], 0.16%. Further, the inhibition in assay [13] is -0.2%; in [14] it was 0.87%; in assay [15], 1.23%; in assay [16] it was 9.49%; in assay [17] it was 55.3%; in assay [18], 7.91%. Moreover, the figures for the inhibition in assay [19] and in [20] were 24.3% and 2.88%, respectively.
